MEX-5 binding – C. elegans MEX-5 TCR-2 RNA binding activity. MEX-5/FITC-TCR2 RNA binding, fluorescence polarization; active compounds read low. activity score (negative = inhibition of binding), % at 10 µM. 300,000 compounds, 0.38% hits;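 active = inhibition past about -25% in most replicates, and total fluorescence under double the plate's negative control median, limit read from the data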;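 note: 0% = DMSO and -100% = 5 µM competing unlabeled TCR2 RNA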
Target sequence (Q9XUB2 whole entry, looked up): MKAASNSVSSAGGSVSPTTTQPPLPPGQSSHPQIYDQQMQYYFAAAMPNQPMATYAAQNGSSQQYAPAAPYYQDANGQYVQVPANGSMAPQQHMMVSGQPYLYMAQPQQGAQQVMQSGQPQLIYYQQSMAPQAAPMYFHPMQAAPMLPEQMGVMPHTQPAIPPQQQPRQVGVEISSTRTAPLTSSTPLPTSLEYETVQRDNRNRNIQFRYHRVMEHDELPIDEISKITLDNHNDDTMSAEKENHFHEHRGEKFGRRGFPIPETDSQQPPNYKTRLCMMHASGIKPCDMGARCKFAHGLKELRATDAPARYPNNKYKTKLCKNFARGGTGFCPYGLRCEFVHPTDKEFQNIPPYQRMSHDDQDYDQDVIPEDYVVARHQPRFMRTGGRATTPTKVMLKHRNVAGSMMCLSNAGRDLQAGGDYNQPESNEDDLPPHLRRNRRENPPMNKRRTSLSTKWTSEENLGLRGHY
m5-HT2A agonist – mouse HTR2A agonism via beta-arrestin recruitment; CHO-K1 mHTR2A beta-arrestin complementation, luminescence; percent of 30 µM serotonin response; activation, % at 7.6 µM; 360,000 compounds, 0.66% hits;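 active = activation above a run cutoff, the mean activation of all tested compounds plus 3 SD, cut at about 14% in these data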;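 note: 0% = plate median of compound wells and 100% = 30 µM serotonin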
JMJD2C inh – human JMJD2C demethylase inhibition; AID 2099; 330,000 compounds, 0.069% hits; GST-JMJD2C(1-420) H3K9me3 demethylation, DELFIA europium; Q9H3R0; inhibition, % at 2.35 µM;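 active = more than half of a compound's replicate wells show inhibition beyond 50%, single wells judged on their own value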;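 note: signal counts dimethyl H3K9 product captured on neutravidin plate; 0% = median of DMSO wells and 100% = 0.3 times that DMSO median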
Exocytosis inh – lytic granule exocytosis inhibition. inhibition, % at 10 µM. TALL-104 LAMP-1 surface exposure, flow cytometry; cells stimulated with thapsigargin and PMA. AID 651702. 360,000 compounds, 0.66% hits;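 active = inhibition above about 55%, limit read from the data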
V-ATPase pH – alters yeast V-ATPase proton transport. S. cerevisiae, pHLuorin cytosolic pH fluorescence. response, % at 10 µM. 350,000 compounds, 0.37% hits. AID 504577; in the data active = response mostly above about 7.3%, no sharp cut-off; inactive = mostly below about 5.4%; note: actives read high
VLA-4 inh – inhibition in a human VLA-4 binding assay; P13612; 330,000 compounds, 0.2% hits; inhibition, % (about 7 µM as worked out from the volumes in the protocol); AID 2557; VLA-4 expressing cells, ligand binding flow cytometry; in the data active = inhibition above about 50%
Starred values were filed as active, the others as inactive; i = inactive; u = inconclusive; x = no result shown. Rows were chosen to be rich in hits. Some 2.2% of all compounds tested hit in one or more screens of this group.

SMILES | MEX-5 binding | m5-HT2A agonist | JMJD2C inh | Exocytosis inh | V-ATPase pH | VLA-4 inh
O=C(NCC(=O)N1CCOCC1)c1ccc(Cl)cc1 | 0 | 4 | 14 | 0 | 1 | -2
COc1ccccc1C(=O)Nc1ccnn1C1CCN(C(C)CSC)CC1 (centres undefined) | -26* | -3 | -22 | 5 | -3 | -17
Cc1ccc(/C=C2\Oc3c(ccc(O)c3CN3CCN(CCO)CC3)C2=O)cc1 | -32* | 2 | 6 | -3 | 1 | 3
C=CS(=O)(=O)c1ccc(Oc2ccc(S(=O)(=O)C=C)cc2)cc1 | 1 | 2 | -12 | 89* | 1 | 49
CC1CC(=O)c2c(cc3c(-c4c(O)cc(O)c5c(O)c6c(cc45)OC(C)CC6=O)c(O)cc(O)c3c2O)O1 (centres undefined) | -35* | -9 | 10 | 8 | -1 | -59
COc1ccc(NC(=O)c2cc(-c3ccc(C)o3)nc3ccccc23)cc1OC | x | -1 | x | 64* | 6 | -11
COc1ccc2cc3cc(C(=O)Nc4ccccc4N4CCN(C)CC4)oc3nc2c1 | -1 | 16* | 4 | 21 | 1 | 0
COc1ccc(C2OC34CCCCC3C(C#N)(C#N)C2(C#N)C(=N)O4)cc1 (centres undefined) | -84* | 0 | -9 | -2 | -2 | 11
O=C(CCC(=O)c1cccs1)Nc1ncccc1O | 0 | 0 | 0 | -4 | -3 | -3
COc1ccc(N2CCN(CCCNC(=O)C(=O)c3c(C)[nH]c4ccccc34)CC2)cc1 | -2 | -10 | 1 | 2 | -2 | 13
COc1cc(/C=C(/C#N)C(=O)c2c(C)[nH]c3ccccc23)ccc1OCC#N | -1 | 0 | 0 | 57* | 1 | -7
C=CCn1c(Cc2nc3ccccc3[nH]2)n[nH]c1=S | -51* | -1 | 4 | 0 | -1 | 12
C=CCN1C(=O)/C(=C2/Sc3ccc(OC)cc3N2CC)SC1=S | -40* | 1 | -8 | -4 | -2 | -9
COc1cccc(C(=O)OCC(=O)Nc2ccc3c(c2)OCCO3)c1 | x | -3 | -2 | 7 | -5 | 3
Cc1ccc(OCc2cc(C(=O)N3CCC(c4ccccc4Cl)C3)no2)cc1C (centres undefined) | 1 | -2 | -39 | 5 | 7 | 7
CC(O)(CS(=O)(=O)Cc1ccccc1)c1ccc(Cl)cc1 (centres undefined) | -1 | -10 | 5 | -11 | 2 | -8
O=C1CCN(Cc2ccccc2)N1 | 3 | -2 | -8 | -6 | 2 | -4
COc1ccc(CSC2=NCCN2)cc1Cl | -1 | -3 | 122 | -1 | -1 | 16
CC(Nc1cccc([N+](=O)[O-])c1)C(=O)Nc1ccc(S(=O)(=O)N2CCCC2)cc1 (centres undefined) | x | -5 | x | 1 | 4 | x
CC1Sc2ccc(C(=O)NCc3ccccn3)cc2NC1=O (centres undefined) | x | -1 | 2 | 1 | -1 | 0
Cc1ccc(C)c(C(O)c2ncc(-c3ccc4ccccc4c3)[nH]2)c1 (centres undefined) | x | -1 | x | -2 | x | x
COCCCNCCOCCSc1ccc(Cl)cc1 | -4 | -1 | 11 | -2 | 0 | 9
COc1ccc(Cl)cc1N(C(=O)c1ccco1)C(C(=O)NC1CCCC1)c1ccncc1 (centres undefined) | -3 | 9 | -7 | 27 | -2 | 6
OCCCc1nc2n(n1)C(c1cccs1)C=C(c1ccc(Br)cc1)N2 (centres undefined) | -68* | x | 7 | x | x | -41
COc1ccc(C)cc1N/C(N)=N/c1nc(C)cc(C)n1 | 2 | -7 | -1 | 4 | -1 | -3
SMILES | MEX-5 binding | m5-HT2A agonist | JMJD2C inh | Exocytosis inh | V-ATPase pH | VLA-4 inh
COC(=O)Cc1c(C)c2ccc(OC(=O)c3ccccc3)cc2oc1=O | -2 | 5 | u | -1 | 20* | 8
COc1ccc(OC)c(-c2csc(NC(=O)Cc3cc(OC)c(OC)c(OC)c3)n2)c1 | -3 | -3 | 0 | 44 | 0 | -14
CC(C)COC(=O)NCC12C=CC(O1)C1C(=O)N(c3ccc(Cl)cc3)C(=O)C12 (centres undefined) | 1 | 3 | 1 | 91* | -2 | 28
COc1cccc(COc2ccc3ccc(=O)oc3c2)c1 | 2 | -8 | 8 | -11 | 1 | -30
Cc1cc(OCC(=O)N2CCN(c3cccc(Cl)c3)CC2)c2c(C)c(C)c(=O)oc2c1 | 5 | 6 | 2 | 10 | 2 | -7
COc1ccccc1NC(=O)c1sc2nc(Cc3ccccc3)cc(C(F)(F)F)c2c1N | -143* | 8 | 2 | 3 | 0 | -26
C(=Nc1cccc2c(N=Cc3ccco3)cccc12)c1ccco1 | -3 | -2 | 28 | 103* | -3 | -6
O=C(NCCN1CCN(c2ccccc2)CC1)C1CCCN(S(=O)(=O)c2cnc[nH]2)C1 (centres undefined) | 0 | 30* | 6 | 6 | 2 | 17
CSc1nnc(N2C(=O)C(O)=C(C(=O)c3ccco3)C2c2ccccc2)s1 (centres undefined) | -40* | 3 | 41 | -12 | 2 | -4
Cc1ccc(NC(=O)COC(=O)CCC(=O)c2cccs2)c(Br)c1 | x | -4 | x | 75* | 0 | 3
CSCC(C)N1CCC(n2nccc2NC(=O)CCc2ccccc2)CC1 (centres undefined) | -19 | 2 | -11 | -1 | 2 | x
O=C1NC(=O)/C(=C/c2cccc([N+](=O)[O-])c2)N1 | -1 | -3 | 1 | 1 | -2 | 6
CC(=O)N=c1c(C#N)cc2c(=O)n3cccc(C)c3nc2n1CCCOC(C)C | -26* | 3 | -6 | -2 | 0 | -12
O=C(/C=C/c1ccccc1[N+](=O)[O-])NCCCN1CCCC1=O | 5 | -5 | 20 | -3 | 3 | 17
O=C(COC(=O)CCc1ccccc1)Nc1ccc(F)cc1Cl | -1 | -2 | 0 | -9 | -1 | -23
Cc1ccc([N+](=O)[O-])cc1N/C=C1\CCc2ccccc2C1=O | 0 | 1 | -3 | 57* | 0 | 5
CCN(CC)S(=O)(=O)c1cc(OCC(N)=O)c(C)cc1Cl | 0 | 0 | 15 | 8 | 14* | -14
CC1CCCN(C(=O)CN(C)S(=O)(=O)c2cccc3nsnc23)C1 (centres undefined) | -2 | 3 | -5 | -1 | 2 | 23
CCOc1ccccc1C(=O)Nc1ccc(NC(=O)c2ccccc2)cc1 | -4 | -13 | -4 | 15 | -1 | -2
CC(C)(C)C(=O)c1sc2nc(-c3cccs3)cc(C(F)(F)F)c2c1N | -74* | 1 | -3 | 4 | 1 | i
CCOC(=O)c1[nH]c(C)c(C(=O)N2CCCC(Nc3ccc(C)c(C)c3)C2)c1C (centres undefined) | 1 | 4 | -9 | 2 | 0 | -121
N=c1c(S(=O)(=O)c2ccc(Cl)cc2)cc2c(=O)n3ccccc3nc2n1CCc1ccccc1 | -63* | 1 | -4 | -2 | 2 | -5
